Assay outcomes: PubChem, several laboratories
ADAM17 inh: ADAM17 inhibition, QFRET primary screen; inhibition, % at 6.95 µM; P78536; AID 720648; recombinant ADAM17, EDANS/DABCYL FRET peptide cleavage; 370,000 compounds, 0.83% hits;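 active = inhibition above the mean of compounds lying between control limits plus 3 SD, set per campaign, cut at about 8.5% in these data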;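 also: 0% = DMSO-only wells as the low control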
GC-A act: GC-A (human) enzyme activation; HEK293 GC-A cells, cGMP TR-FRET, EC30 ANP; 0% at EC30 ANP, 100% saturating ANP; AID 1671463; 370,000 compounds, 0.14% hits; P16066; activation, % at 10 µM; in the data active = activation above about 40%
ADAM10 inh: ADAM10 inhibition, QFRET primary screen | 370,000 compounds, 0.62% hits | O14672 | AID 720582 | recombinant ADAM10, EDANS/DABCYL FRET peptide cleavage, 3 h | inhibition, % at 7 µM;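 active = inhibition above a per-campaign cutoff equal to the mean of compounds falling between control-based bounds plus 3 SD, cut at about 20% in these data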;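 also: 0% = DMSO wells while the 100% control is not disclosed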
GC-B act: GC-B (human) receptor activation | P20594 | activation, % at 10 µM | 370,000 compounds, 0.11% hits | HEK293-GC-B cells, CNP EC30, cGMP TR-FRET; 0% at EC30 CNP, 100% saturating CNP;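 active = activation at 10 µM reaching about 35% in either raw or pattern-adjusted values, limit read from the data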
Starred values were filed as active, the others as inactive; i = inactive. Compounds with a hit are over-represented: about 1.3% of the library has one in this group of screens.

SMILES	ADAM17 inh	GC-A act	ADAM10 inh	GC-B act
O=C(N/N=C/c1cc(Br)c(O)c(Br)c1O)c1ccc2c(c1)OCCO2	-25	-11	-64	-5
CCOC(=O)c1cc(-c2csc(COc3ccccc3Cl)n2)on1	-1	63*	-1	8
O=C(Nc1cccc(Cl)c1)O[C@@H]1CC[C@@]23CCCN2C(=O)CCC[C@H]3C1	2	-1	5	-2
Cc1ccc(Nc2c(-c3ccc(C)o3)nc3cnccn23)cc1	-43	30	-123	40*
CCOC(=O)C1=C(c2ccccc2)NC(=S)NC1c1cccc([N+](=O)[O-])c1 (centres undefined)	3	-12	-6	-6
Nc1c(-c2ccccc2)cnn1-c1cccc(C(F)(F)F)c1	0	0	4	-3
Cc1cc(OCc2nnc(SCC(=O)OC3CCCCC3)o2)ccc1Cl	-4	66*	-4	7
O=C(/C=C/c1ccc(O)c([N+](=O)[O-])c1)c1ccc2ccccc2c1	-1	1	12	-2
CNC(=S)N/N=C/c1ccc(-c2ccc(Cl)c([N+](=O)[O-])c2)o1	-1	11	-3	6
CCOC(=O)COc1ccc(/C=C2\NC(=S)N(CC)C2=O)cc1	6	44*	6	51*
Nc1ccc(N=Nc2ccccc2)c(N)n1	-1	-4	-30	-7
Cn1c(=O)c2c(nc(N/N=C3\CCCc4ccccc43)n2Cc2ccc(F)cc2)n(C)c1=O	-3	34	-4	50*
Cc1noc(NS(=O)(=O)c2ccc(NC(=O)/C=C/c3ccc(C(C)C)cc3)cc2)c1C	4	-1	3	-5
CCOC(=O)/C(C#N)=C\c1ccc(OCC(=O)Nc2ccc(C)cc2C)c(OC)c1	0	47*	-2	2
O=C(Nc1ccc(Oc2ccccc2)cc1)N[C@@H](Cc1ccccc1)C(=O)O	-4	4	-2	-1
N#CC1=C(N)Oc2cc(N)ccc2C1c1cccc(Br)c1 (centres undefined)	-8	46*	-4	6
Cc1ccc2c(c1)C(CS(=O)(=O)NC1CCCC1)NC2 (centres undefined)	0	1	-2	8
O=C(CN1CCN(c2ccc(F)cc2)CC1)Nc1ccc(S(=O)(=O)N2CCOCC2)cc1	-7	2	-5	0
CCOC(=O)CSc1ccc(S(=O)(=O)N(C)C2CCCCC2)cc1[N+](=O)[O-]	6	2	24*	0
NC(=O)c1ccsc1NC(=O)CCS(=O)(=O)c1ccccc1	0	2	-1	-2
O=C(Nc1nccs1)c1cc2cc(Cl)ccc2oc1=O	-6	1	3	-7
CCc1ccccc1NC(=O)NNS(=O)(=O)c1cc(C)ccc1C	-5	-5	-1	-4
CC(C)CC#Cc1ccc2c(c1)O[C@H](CN(C)C(=O)Nc1ccccc1)[C@@H](C)CN([C@H](C)CO)S2(=O)=O	2	6	2	0
Cc1cc(C(=O)O[C@H]2[C@H](Cc3ccccc3)NS(=O)(=O)[C@H]3C[C@@H]4C=C[C@]23O4)ccc1[N+](=O)[O-]	2	0	3	-3
CCC1(C(=O)O)NC(c2cc(OC)ccc2O)C2C(=O)N(Cc3ccccc3)C(=O)C21 (centres undefined)	1	-5	22*	-9
SMILES	ADAM17 inh	GC-A act	ADAM10 inh	GC-B act
COc1ccc(C(NC(=O)C2CCN(Cc3ccc(Oc4ccccc4)cc3)CC2)c2ccccc2C)cn1 (centres undefined)	4	-2	15	-2
CC(C)CC1NC(=O)c2ccc(Cl)cc2-n2c1nc1ccc(F)cc1c2=O (centres undefined)	-4	1	3	2
Cc1ccc(Nc2nc(N)c([N+](=O)[O-])c(NCc3ccco3)n2)cc1	3	41*	9	18
COc1cccc(OCC(O)CN2CCN(C(c3ccccc3)c3ccccc3)CC2)c1 (centres undefined)	-2	-2	6	-9
FC(F)(F)c1ccccc1-c1nc(-c2ccncc2)no1	-4	10	-2	1
O=C(Nc1nc2c(Cl)c(Cl)ccc2s1)C1CC1	-2	57*	-13	-4
O=C(O)CCC(=O)Nc1cccc(-c2csc(-c3ccccc3)n2)c1	-4	0	-6	5
CCNC(=S)N/N=C/c1cn(Cc2ccc(F)cc2)c2ccccc12	4	35	8	42*
CCN(CC(=O)Nc1c(F)cccc1F)C(=O)c1ccc(S(=O)(=O)N2CCCCCC2)cc1	0	0	5	5
N#Cc1ccccc1Sc1ccccc1C(=O)Nc1ccc2ccccc2c1	8.6*	-3	17	-5
CC12CCC(C(=O)Nc3nc4ccccc4s3)(OC1=O)C2(C)C (centres undefined)	-1	5	9	3
COc1cc(C2NCC(c3ccc(Cl)cc3Cl)c3c2[nH]c2ccccc32)cc(OC)c1OC (centres undefined)	22*	86*	47*	-11
C=CCNC(=S)Nc1c(C(=O)OC)[nH]c2cc(OC)ccc12	-5	20	-3	36*
CC(Oc1ccc(Cl)cc1Cl)C(=O)Nc1cccc(O)c1 (centres undefined)	-1	-1	-5	4
Cc1nc(-c2ccc(Cl)cc2)sc1C(=O)NNC(=O)C(C)C	-1	43*	2	2
O=C(COC(=O)c1ccc[nH]c1=O)NC1CC1	-5	-1	-21	-3
N=C1C(c2nc3ccccc3s2)=C(O)CN1C1CCCCC1	1	54*	6	-6
CNc1cnc(-c2ccccc2OC)cn1	i	-1	i	4
CCOC(=O)Cn1ccc(NC(=O)COc2ccc(F)cc2F)n1	1	41*	-5	-3
O=C(O)C(Cc1ccccc1)N1C(=O)c2c(Cl)c(Cl)c(Cl)c(Cl)c2C1=O (centres undefined)	0	-1	-3	0
CCN(CC)c1ncnc2c1cnn2Cc1ccc(C)cc1	-6	27	6	38*
C[C@H](CO)N1C[C@H](C)[C@@H](CN(C)C(=O)Nc2ccc(C(F)(F)F)cc2)Oc2ccc(NS(=O)(=O)c3ccccc3)cc2C1=O	-2	3	4	82*
COc1ccc(-c2[nH]ncc2-c2ccc(Cl)cc2)c(O)c1	4	19	15	-8
COC(=O)c1ccc(N2CCN(C)CC2)c(NC(=O)c2cccs2)c1	0	3	5	2
